Sampled rows, rich in hits. Any-hit rate of the full collection: about 0.79%.
DAGLB inh: DAGLB lipase inhibitors, primary screen, biochemical, fluorescence, HTS | Diacylglycerol lipase-beta (Homo sapiens), Q8NCG7 | HEK293T DAGLB membrane lysate, EnzChek fluorogenic substrate | inhibition, % at 5.17 µM | hit rate 0.059% among 340,000 | AID 504411, 2011; in the data active means inhibition above about 34%
HDAC3 inhib: HDAC3 deacetylase inhibitors, primary screen, biochemical, fluorescence, cell-free homogeneous. Histone deacetylase 3 (Homo sapiens), O15379. inhibition, % at 8.3 µM. hit rate 0.15% among 320,000. recombinant HDAC3, fluorogenic peptide/trypsin coupled; in the data active means inhibition above about 26%, passing the limit was not always enough
hiPSC survival: enhancers of single-cell hiPSC survival, primary screen, ATPlite luminescence. AID 602274, 2012. survival enhancement, % at 20 µM. 100% = ROCK inhibitor wells, 0% = DMSO. hit rate 0.044% among 360,000; in the data active means survival enhancement above about 18%;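 further: cells exposed to compounds for 16 hours before the ATP read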
LANA-H2B inh: blockers of LANA interaction with H2A/H2B – biochemical, FP readout, HTS, primary screen; inhibition, % (test concentration not listed); hit rate 0.6% among 320,000; AID 2629, 2010; Protein LANA1 (Human herpesvirus 8 type P (isolate GK18)), Q9QR71; cell-free LANA-H2A/H2B peptide, fluorescence polarization; in the data active means inhibition mostly above about 10%, no sharp cut-off; inactive means mostly below about 6.7%
Target sequence (Q9QR71 whole entry, looked up): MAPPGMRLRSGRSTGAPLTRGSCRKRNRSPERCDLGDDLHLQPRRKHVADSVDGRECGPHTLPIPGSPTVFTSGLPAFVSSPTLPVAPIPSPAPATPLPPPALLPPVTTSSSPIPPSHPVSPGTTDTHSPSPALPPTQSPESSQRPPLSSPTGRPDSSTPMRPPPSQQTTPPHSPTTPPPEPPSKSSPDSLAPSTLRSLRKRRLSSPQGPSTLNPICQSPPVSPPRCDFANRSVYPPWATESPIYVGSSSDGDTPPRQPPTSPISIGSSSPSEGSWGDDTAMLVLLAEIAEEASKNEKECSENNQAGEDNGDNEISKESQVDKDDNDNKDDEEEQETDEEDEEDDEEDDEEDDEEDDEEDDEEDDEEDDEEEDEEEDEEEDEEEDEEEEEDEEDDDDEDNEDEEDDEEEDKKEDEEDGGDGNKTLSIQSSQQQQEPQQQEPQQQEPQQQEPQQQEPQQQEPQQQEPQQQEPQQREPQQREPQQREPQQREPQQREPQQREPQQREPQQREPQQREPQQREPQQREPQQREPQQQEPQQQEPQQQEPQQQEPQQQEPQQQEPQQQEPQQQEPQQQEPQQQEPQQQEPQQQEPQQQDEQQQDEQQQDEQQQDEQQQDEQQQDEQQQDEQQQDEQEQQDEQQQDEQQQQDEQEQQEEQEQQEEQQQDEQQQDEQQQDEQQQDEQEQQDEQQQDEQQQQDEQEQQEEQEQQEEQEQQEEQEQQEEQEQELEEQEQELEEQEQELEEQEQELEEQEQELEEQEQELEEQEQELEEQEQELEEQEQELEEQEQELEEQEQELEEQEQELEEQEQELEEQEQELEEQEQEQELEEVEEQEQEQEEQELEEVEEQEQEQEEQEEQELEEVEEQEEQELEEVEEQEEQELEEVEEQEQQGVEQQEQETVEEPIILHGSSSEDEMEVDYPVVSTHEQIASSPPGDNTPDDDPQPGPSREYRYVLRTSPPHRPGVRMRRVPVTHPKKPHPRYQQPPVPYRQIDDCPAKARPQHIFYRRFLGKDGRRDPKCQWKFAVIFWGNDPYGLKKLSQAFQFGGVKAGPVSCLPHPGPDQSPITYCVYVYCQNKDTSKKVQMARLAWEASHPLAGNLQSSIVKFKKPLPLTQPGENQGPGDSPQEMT
A number is an active result; i = inactive; ? = inconclusive; nt = no result shown; + = active, no number; ! = not active in a repeat.

SMILES | DAGLB inh | HDAC3 inhib | hiPSC survival | LANA-H2B inh
CC(C)[C@H](NC(=O)c1ccccc1Cl)C(=O)OCC(=O)NC(=O)NCc1ccco1 | i | i | i | i
CCc1ccccc1NC(=O)CNC(=O)c1ccc(-n2cncn2)c([N+](=O)[O-])c1 | i | i | i | i
O=C(NCCCO)C(=O)Nc1cc2c3c(c1)CCC(=O)N3CCC2 | i | i | i | 19
CC1CN(CC(=O)Nc2ccc([N+](=O)[O-])cc2Br)CC(C)O1 (stereo unspecified) | i | i | i | +
COc1ccc(N2CSC3=C(C#N)C(c4cccs4)CC(=O)N3C2)cc1 (stereo unspecified) | i | ? | i | i
O=C(C(=O)N1CCCC1)c1c(-c2ccccc2)[nH]c2ccccc12 | i | i | i | i
O=C(OCc1ccccc1)N1CCC2CC1c1ccc(/C=C/CCCCl)cc12 (stereo unspecified) | nt | nt | i | nt
COc1ccc(C2NC(=S)NC3=C2CCCC3=C2SCCS2)cc1 (stereo unspecified) | i | ? | i | i
O=C(Cc1ccc(F)cc1)Nc1cccc(-c2cn3c(n2)SCC3)c1 | i | i | i | +
Cc1ccc(S(=O)(=O)NCCNS(=O)(=O)c2ccc(C)cc2)cc1 | i | i | i | 19
O=C1c2ccccc2C(=O)N1Nc1ccc([N+](=O)[O-])cc1[N+](=O)[O-] | i | i | i | i
Cc1cccc(N(Cc2ccccc2)C(=O)c2ccc(S(C)(=O)=O)cc2)c1 | i | i | i | 23
C[n+]1ccccc1/C=N/O | i | i | i | 18.2!
Cc1ccc(S(=O)(=O)N2CCN(C(=O)C3CCN(C(=O)c4ccc(F)cc4)CC3)CC2)c(C)c1 | i | i | i | 22
CC(=O)c1c(C)[nH]c(C(=O)COC(=O)c2ccc(Cl)nc2)c1C | i | i | i | i
CCOC(=O)c1c(-c2ccccc2)oc2cc(CN(C)C)c(O)c(CN(C)C)c12 | i | i | i | 49
O=P(O)(O)CP(=O)(O)O | nt | nt | nt | 81.2
Cc1cc(C)c(S(=O)(=O)c2ccc(Cl)cc2C)c(Cl)n1 | i | i | i | i
COCCN1CC(C(=O)NCc2ncccc2C)CCC1=O (stereo unspecified) | i | i | i | i
Cc1c(C(=O)NCc2ccoc2)oc2ccc3c(c12)C(=O)CC(C)(C)O3 | i | i | i | 29
O=C(Nc1ccncc1)c1cc(S(=O)(=O)N2CCCC2)ccc1Cl | i | ? | 46.9 | i
Cc1cc(C2(c3ccc(O)c(C)c3)OC(=O)c3ccccc32)ccc1O | i | i | i | i
CCC/C=C(\CCC)C(NS(=O)(=O)c1ccc(C(F)(F)F)cc1)c1ccccc1 (stereo unspecified) | nt | 27 | nt | i
NS(=O)(=O)c1ccc(NC(=O)CSc2nc3ccccc3nc2N2CCOCC2)cc1 | i | i | i | i
Cc1c(Cl)cccc1NC(=O)COC(=O)Cn1cnc2c1c(=O)n(C)c(=O)n2C | i | i | i | nt
SMILES | DAGLB inh | HDAC3 inhib | hiPSC survival | LANA-H2B inh
CCc1noc(C)c1C(=O)N1CCCC(C(=O)c2ccc(OC)c(F)c2)C1 (stereo unspecified) | i | i | i | 14
Cc1ccc(N2C(=O)[C@@H]3C(C(=O)CN4C(=O)c5ccccc5C4=O)=NN[C@@H]3C2=O)c(C)c1 | nt | i | i | 24
CC(=O)c1ccc(OCC(=O)OCC(=O)Nc2sccc2C(N)=O)cc1 | i | i | i | 16
COc1cc(OC)cc(C(=O)NCCCCc2ccccc2)c1 | i | i | i | i
COC(=O)[C@]1(Cc2ccccc2)N[C@H](CN(C)S(=O)(=O)c2ccc(C)cc2)[C@@H]2C(=O)N(Cc3ccccc3)C(=O)[C@@H]21 | i | i | i | i
O=C(Nc1ccccc1)c1ccccc1CCc1ccccc1 | i | i | i | 23
Cc1cc(NC(=S)NC(=O)c2ccco2)c2ccccc2n1 | i | i | i | 17
C=CC[C@@H](CC(=O)N(CCO)Cc1ccccc1)C(=O)N[C@@H](COC(=O)[C@H](CC=C)CC(=O)OC(C)(C)C)Cc1c[nH]c2ccccc12 | i | 33 | i | i
O=C(CN(Cc1ccccc1)S(=O)(=O)c1ccc(Cl)cc1)NCC1CCCO1 (stereo unspecified) | i | i | i | 14.5
CC1(C)CC(=O)C(C(C#Cc2ccccc2)C2=C(O)CC(C)(C)CC2=O)=C(O)C1 | i | i | i | 17
Cn1c(=O)cc(OCCCC(=O)Nc2ccccn2)c2ccccc21 | i | i | i | i
c1ccc(C2CCC(N3CCN(c4ccccc4)CC3)CC2)cc1 (stereo unspecified) | i | i | i | i
CCC(=O)n1nc(-c2cccnc2)nc1NCc1ccccc1 | i | nt | i | nt
Cc1cc(C(=O)NCC(=O)Nc2c(C)cccc2C)c(C)o1 | i | i | i | 167.2
